Screening data as filed in PubChem BioAssay.
DT40 TDP1 no CPT – qHTS for Inhibitors of human tyrosyl-DNA phosphodiesterase 1 (TDP1): qHTS in cells in absence of CPT. DT40 Tdp1-/- hTDP1 cells, no CPT, ATP luminescence, 48 h. Potency, µM (series often up to 46.2 µM), usual class: inhibitors. 15% of 420,000 active; note: nearly all actives have a fitted effect of over 55% in size
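Chicken DT40 Tdp1-/- cells stably complemented with human TDP1 were seeded at 400 cells/well with DMSO in place of 20 nM camptothecin. After compound pinning, cells grew at least 48 hr at 37 °C; viability read by CellTiter-Glo luminescence.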
IL-1B inflam inh – blocks inflammasome-driven IL-1 beta release; THP-1 LPS/ATP IL-1B secretion, AlphaLISA, 16 h; stronger effect = lower value; AID 743279; 4.7% of 360,000 active; activity change, % at 57.5 µM; in the data active = activity change below about -50%; inconclusive = mostly about -30% to -49%
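THP-1 cells pretreated 1 hr with compounds (up to 57.5 uM final), then stimulated with LPS (250 ng/mL final) plus ATP (1.25 mM final); secreted IL-1B measured by AlphaLISA after 16 hr, decreased signal indicating inhibition.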
ClpP mod – qHTS Assay for Activators of ClpP. ATP-dependent Clp protease proteolytic subunit (Bacillus subtilis (strain 168)), P80244. purified B. subtilis ClpP, FRET peptide cleavage, 20 min. Potency, µM (series often up to 57.5 µM). 1.9% of 340,000 active. AID 651965, 2013; active = well fitted falling curve with a large enough effect; inconclusive = small, poorly fitted or top-dose-only effect; inactive = no such curve, though single readings can be large or run the other way; note: the source files actives as falling curves though it sought activators and does not explain the sign; nearly all actives have a fitted effect of over 65% in size
Target sequence (P80244 whole entry, looked up): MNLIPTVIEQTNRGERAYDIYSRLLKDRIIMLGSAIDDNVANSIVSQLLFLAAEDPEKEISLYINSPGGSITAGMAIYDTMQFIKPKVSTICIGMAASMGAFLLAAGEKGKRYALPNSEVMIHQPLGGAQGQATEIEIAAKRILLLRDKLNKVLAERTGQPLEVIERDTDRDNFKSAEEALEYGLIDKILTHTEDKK
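ClpP 10 microg/mL final, pH 8 Tris/KCl buffer with BSA, glycerol, Tween-20; compound pinned in; FRET-FV substrate; RT 20 min; Ex320/Em430; ΔFRET vs ADEP 5.8 microM, DMSO, no enzyme.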
D3 ag – activates the human D3 dopamine receptor | P35462 | D3R DiscoveRx beta-arrestin cells, luminescence, 90 min | max activation, % | 0.58% of 410,000 active | AID 652048; in the data active = max activation above about 30%
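Agonist mode: compounds and dopamine controls were applied to plated cells for 90 min at 37 degrees C after an overnight attachment at 1500 cells/well. Luminescent read-out followed 30 - 60 minutes at room temperature with DiscoveRx detection reagent.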
DT40 TDP1 CPT – growth inhibition of DT40 Tdp1-/-;hTDP1 cells with camptothecin (screen for TDP1 inhibitors); AID 686979; Potency, µM (highest dose often 46.2 µM), hits mostly inhibitors; 12% of 420,000 active; chicken DT40 Tdp1-/-;hTDP1 cells + 20 nM CPT, ATP luminescence, 48 h; note: nearly all actives have a fitted effect of over 55% in size
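Chicken DT40 Tdp1-/- cells stably complemented with human TDP1 were seeded at 400 cells/well in medium containing 20 nM camptothecin, exposed to pin-transferred compounds, and grown at 37 °C for at least 48 hr. Viability was read as ATP luminescence.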
DRD3 antagonist – blocks the human D3 dopamine receptor; 2.5% of 360,000 active; AID 652054; P35462; max response, negative = inhibition, %; D3R cells, DiscoveRx beta-arrestin luminescence, antagonist mode; stronger effect = lower value; in the data active = max response below about -50%; inconclusive = no clear call, values can overlap the other calls
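Cells plated overnight at 1500 cells/well, then exposed to library compounds with dopamine controls for 90 minutes at 37 degrees C. DiscoveRx reagent added for 30–60 minutes at room temperature; luminescence read, quantitative HTS format.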
Each line names hits and unclear results; the compound was inactive in the other large screens. An excerpt weighted towards active compounds, which were near 21% of everything screened. Unless noted, calls come from the whole dose curve; as a rule, active = well fitted inhibition curve with a large enough effect; inconclusive = small, poorly fitted or top-dose-only effect; inactive = flat fitted curve, though single readings scatter.

Cc1nc2c(-c3ccc(F)cc3)c(C)nn2c(C)c1CCC(=O)NC(C)CCc1ccco1 (configuration not stated)	DT40 TDP1 no CPT 23µM, IL-1B inflam inh inconclusive, DT40 TDP1 CPT 23µM
Cc1ccc(Cl)cc1-c1cc(C(=O)NCC2CCCCC2)[nH]n1	DT40 TDP1 no CPT 18µM, IL-1B inflam inh -51, DT40 TDP1 CPT inconclusive, DRD3 antagonist -70
OCC(O)COc1ccc(Cl)cc1 (configuration not stated)	none (no result: IL-1B inflam inh, ClpP mod, DRD3 antagonist)
Cc1cc(NC(=O)c2cc(-c3ccc(OC(C)C)cc3)nc3ccccc23)no1	DT40 TDP1 no CPT 8.2µM
O=C(CCC(=O)N1CCOCC1)NCCc1ccccc1	none
CCCCN1C[C@H](Cc2ccccc2)[C@@H](CC(=O)Nc2ccc(OC)cc2)C1=O	none
Cc1ccc2[nH]c3c(c2c1)CCCC3=O	ClpP mod inconclusive
CC(=O)Nc1cccc(NC(=O)CSc2nc(=O)n3cccc(C)c3n2)c1	none
Nc1nc2c(ncn2-c2ccccc2)c(=O)[nH]1	none
O=C(CSc1nnc(-c2ccco2)c(-c2ccco2)n1)Nc1ccccc1	DT40 TDP1 no CPT inconclusive, IL-1B inflam inh -58, DT40 TDP1 CPT inconclusive
NC(=O)c1nsc(C(=O)N(c2ccccc2)C(C(=O)NCc2ccc(F)cc2)c2ccco2)c1N (configuration not stated)	DT40 TDP1 no CPT inconclusive, DT40 TDP1 CPT inconclusive (no result: ClpP mod)
CC1Cc2ccccc2N1Cc1nc2cc(Cl)ccc2c(=O)[nH]1 (configuration not stated)	DT40 TDP1 no CPT inconclusive, ClpP mod 13µM, DT40 TDP1 CPT inconclusive
Cc1ccc(NC(=O)c2sc3ncn(CC(=O)N4CCN(c5ccccn5)CC4)c(=O)c3c2C)cc1Cl	DT40 TDP1 no CPT 15µM, DT40 TDP1 CPT inconclusive
CSCCCN1CCC(n2nccc2NC(=O)CCCc2ccccc2)CC1	DT40 TDP1 CPT inconclusive, DRD3 antagonist -50
Cc1ccc(Cl)cc1NC(=O)c1oc2ccc(S(=O)(=O)N3CCCCC3)cc2c1C	none (no result: IL-1B inflam inh, DRD3 antagonist)
COc1cc(C(=O)N(C)CCOc2ccccc2)ccc1OCC(=O)Nc1cccc(C(F)(F)F)c1	DT40 TDP1 no CPT 16.4µM, IL-1B inflam inh -72.8, DT40 TDP1 CPT 25.9µM
N=c1c(C(=O)NCc2ccco2)cc2c(=O)n3ccccc3nc2n1Cc1ccccc1	DT40 TDP1 no CPT inconclusive, ClpP mod 18µM, DT40 TDP1 CPT inconclusive, DRD3 antagonist -51
Cc1nc(-c2cccc(NC(=O)Cc3ccccc3)c2)cs1	DT40 TDP1 no CPT inconclusive
Cc1noc(C(=O)Nc2cccc(O)c2)c1Cl	none (no result: ClpP mod)
Cc1cc(N2CCOCC2)c2c(N)c(Br)cc(C)c2n1	DT40 TDP1 no CPT 3.3µM, IL-1B inflam inh inconclusive, DT40 TDP1 CPT inconclusive
COCCCNC(=O)c1ccc([N+](=O)[O-])cc1	none (no result: ClpP mod)
Cc1ccc(-n2nc(C(=O)c3ccccc3)n3c(=O)c(Cc4ccccc4)nnc23)cc1	DT40 TDP1 no CPT 12µM, DT40 TDP1 CPT inconclusive
COc1ccc(CN2CCN(CCSc3ccc(C)cc3)CC2)c(OC)c1OC	DT40 TDP1 no CPT inconclusive, DT40 TDP1 CPT inconclusive
